# Screens deposited in PubChem by National Center for Advancing Translational Sciences (NCATS).
# ALOX12 inh: ALOX12 (human) lipoxygenase inhibition. P18054. purified 12hLO, xylenol orange hydroperoxide absorbance. Potency, µM (doses to about 108 µM), most hits filed as inhibitors. 1.1% of 580,000 active. AID 1671190
# Target sequence (P18054 whole entry, looked up): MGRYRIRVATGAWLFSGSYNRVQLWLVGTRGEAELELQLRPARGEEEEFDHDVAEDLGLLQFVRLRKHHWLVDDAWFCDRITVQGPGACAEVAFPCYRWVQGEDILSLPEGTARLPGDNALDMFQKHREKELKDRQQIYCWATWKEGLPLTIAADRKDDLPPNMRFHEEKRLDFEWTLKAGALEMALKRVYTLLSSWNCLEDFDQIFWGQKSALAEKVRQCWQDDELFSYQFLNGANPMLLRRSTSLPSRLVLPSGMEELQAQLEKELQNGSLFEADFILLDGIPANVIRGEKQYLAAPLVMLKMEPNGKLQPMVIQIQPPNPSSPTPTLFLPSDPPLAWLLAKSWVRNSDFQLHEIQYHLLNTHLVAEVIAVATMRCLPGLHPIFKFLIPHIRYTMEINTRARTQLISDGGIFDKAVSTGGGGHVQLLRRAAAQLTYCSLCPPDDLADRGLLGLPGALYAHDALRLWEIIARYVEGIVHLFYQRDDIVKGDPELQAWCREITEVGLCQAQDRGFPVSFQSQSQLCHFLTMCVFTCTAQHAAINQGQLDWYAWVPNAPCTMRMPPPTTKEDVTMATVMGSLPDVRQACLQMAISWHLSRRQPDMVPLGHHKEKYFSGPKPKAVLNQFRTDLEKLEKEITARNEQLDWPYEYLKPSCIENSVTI
#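 Purified human 12hLO at 150 nM in 25 mM Hepes, 0.01% Triton X-100, pH 7.0, preincubated 15 min at room temperature with compound. Reaction started with 40 uM arachidonic acid, 30 min at room temperature. Hydroperoxide measured by Fe-xylenol orange, 573/405 nm absorbance ratio.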
# IL-1B inflam inh: inflammasome signaling inhibition, IL-1 beta readout | THP-1 LPS/ATP IL-1B secretion, AlphaLISA, 16 h; stronger effect = lower value | activity change, % at 57.5 µM | 4.7% of 360,000 active | AID 743279; in the data active means activity change below about -50%; inconclusive means mostly about -30% to -49%
#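 THP-1 cells pretreated 1 hr with compounds (up to 57.5 uM final), then stimulated with LPS (250 ng/mL final) plus ATP (1.25 mM final); secreted IL-1B measured by AlphaLISA after 16 hr, decreased signal indicating inhibition.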
# TDP1 cell CPT: growth inhibition of DT40 Tdp1-/-;hTDP1 cells with camptothecin (screen for TDP1 inhibitors). AID 686979. 12% of 420,000 active. Potency, µM (highest dose often 46.2 µM), hits mostly inhibitors. chicken DT40 Tdp1-/-;hTDP1 cells + 20 nM CPT, ATP luminescence, 48 h; further: nearly all actives have a fitted effect of over 55% in size
#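 Cell growth measured by CellTiter-Glo luminescence after a minimum 48 h, 37 C compound exposure with 20 nM CPT in Tdp1-knockout DT40 cells stably expressing hTDP1, seeded 400/well; qHTS titration format.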
# HT1080-NT tox: kills 2HG-producing HT-1080-NT fibrosarcoma cells; 1.6% of 360,000 active; AID 686970; Potency, µM (series often up to 46.1 µM), most hits filed as cytotoxic; HT-1080-NT fibrosarcoma viability, CellTiter-Glo ATP luminescence, 48 h;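 further: NT is the 2HG producing partner of a matched IDH1 knockdown line; nearly all actives have a fitted effect of over 55% in size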
#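 Toxicity toward the 2HG-producing NT line was scored as %Activity, normalised to DMSO and no-cell wells, from CellTiter-Glo luminescence after 48 hours' treatment.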
# HT1080 IDH1KD tx: kills HT-1080 cells with IDH1 knockdown; Potency, µM (top dose mostly 46.1 µM), most hits filed as cytotoxic; 2% of 360,000 active; AID 686971; HT-1080 IDH1 knockdown viability, ATP luminescence, 48 h
#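 IDH1KD HT-1080 cells, 750/well, RPMI + 5% FBS; compound pinned after 2 h settling; 48 h, 37 °C; CellTiter-Glo luminescence; % activity normalised to DMSO and no-cell wells; curves fitted, classed by r2 and efficacy.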
# TDP1 cell noCPT: qHTS for Inhibitors of human tyrosyl-DNA phosphodiesterase 1 (TDP1): qHTS in cells in absence of CPT; DT40 Tdp1-/- hTDP1 cells, no CPT, ATP luminescence, 48 h; Potency, µM (top dose mostly 46.2 µM), most hits filed as inhibitors; 15% of 420,000 active; AID 686978, 2013; further: nearly all actives have a fitted effect of over 55% in size
#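 Stably hTDP1-transfected Tdp1-null chicken DT40 cells were treated with library compounds minus camptothecin and grown for at least 48 hr at 37 °C, after which cellular ATP was quantified by luminescence.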
# A number is an active result; - = inactive; ? = inconclusive; . = not tested or not shown. This is one part of a sample in which hits are shown more often than they occur. Unless noted, the call rests on the fitted dose curve; in most records, active means well fitted curve in the direction sought with a large enough effect; inconclusive means small, poorly fitted or top-dose-only effect, or another doubt; inactive means no such curve, though single readings can be large; an effect the other way counts as inactive or inconclusive.
SMILES,ALOX12 inh,IL-1B inflam inh,TDP1 cell CPT,HT1080-NT tox,HT1080 IDH1KD tx,TDP1 cell noCPT
FC(F)(F)c1ccc(N2CCN(c3ncnc4c3nnn4Cc3ccccc3Cl)CC2)cc1,-,-,?,-,-,?
NC(=O)N1CCC2(CC1)NC(=O)N(c1ccccc1)N2,?,-,-,10µM,6.5µM,-
CC1CCCN(Cc2nc3c(Br)cc(Br)cc3c(=O)[nH]2)C1 (centres undefined),-,.,.,.,.,.
CC(C)c1nc2nccc(-c3ccco3)n2n1,-,.,.,.,.,.
O=C(/C=C/Sc1ccc(C(F)(F)F)cn1)c1ccccc1,?,?,2.91µM,-,-,2.31µM
COc1cc(OC)cc(-c2cc3nc(C)c(CCC(=O)NC(C)CCc4ccco4)c(C)n3n2)c1 (centres undefined),-,-,?,-,-,16µM
Cn1c(=O)c2c(nc(N3CCN(Cc4ccccc4)CC3)n2CCCc2ccccc2)n(C)c1=O,-,-,12µM,?,-,18µM
COc1cc(C(=S)N2CCOCC2)cc(OC)c1OS(=O)(=O)c1ccc(C)cc1,-,-,-,-,-,-
COc1ccc(Cl)cc1NC(=O)NC1CCCCC1,-,-,-,-,-,?
COc1cc(/C=C/C(=O)N2CCCCC2=O)cc(OC)c1OC,.,.,3µM,.,.,3.8µM
CCc1ccc(-c2nc3c(=O)n(C)c(=O)nc-3n(CC)n2)cc1,.,.,2.82µM,.,.,2.82µM
CCCn1ccc2sc(C)c(C(=O)NC3CCCC3)c2c1=O,-,.,.,.,.,.
Cc1c(C(=O)N2CCC(C)CC2)c(S(=O)(=O)NCc2ccc(F)cc2)c(C)n1C,-,.,.,.,.,.
CCN1c2cc(C(=O)Nc3ccc(OC)c(Cl)c3)ccc2C(=O)N2CCCCC21 (centres undefined),-,.,.,.,.,.
O=C(COc1ccccc1Cl)Nc1ccc(-c2nc3ccccc3s2)cc1,-,.,5.8µM,.,.,6.5µM
COc1ccc(-c2cc(NC(=O)CC3Sc4ccccc4NC3=O)ccc2OC)cc1 (centres undefined),-,.,.,.,.,.
CNC(=O)[C@@H]1CN(C(=O)c2ccc(Br)cc2F)C[C@H]1CO,-,.,.,.,.,.
C/C(Cn1cnc([N+](=O)[O-])n1)=N\NC(=O)c1cccnc1,-,-,-,-,-,-
CC(=O)Nc1cccc(NC(=O)c2nccnc2-c2nc3ccccc3s2)c1,-,.,.,.,.,.
Cc1ccc(OCC(O)CN2CCc3ccccc3C2)c(C)c1 (centres undefined),-,-,25.9µM,-,-,?
COc1ccc(Cl)cc1NC(=O)Cn1c(=O)c(-c2ccccc2NC(C)=O)nc2ccccc21,-,.,13µM,.,.,15µM
CCOC(=O)C1CCN(c2c([N+](=O)[O-])c(C(Cl)Cl)nn2-c2ccccc2)CC1,-,-,?,-,-,?
COc1ccc2ccccc2c1CNC(C)CCc1ccccc1 (centres undefined),?,.,9.2µM,?,18µM,?
O=c1c2ccccc2nc2c3ccccc3c(NCCO)nn12,-,-,13µM,-,-,?
COCCN1CCC(N2CCN(S(=O)(=O)c3ccc(F)cc3F)CC2)C1=O (centres undefined),-,.,.,.,.,.
SMILES,ALOX12 inh,IL-1B inflam inh,TDP1 cell CPT,HT1080-NT tox,HT1080 IDH1KD tx,TDP1 cell noCPT
CCOC(=O)C1C(=O)C=C(c2ccc(F)cc2)CC1c1c(F)cccc1Cl (centres undefined),-,.,.,.,.,.
CCN1CCOC(=O)C1CC(=O)Nc1cc(Cl)ccc1C (centres undefined),-,.,7.3µM,.,.,15µM
CCN(CC)S(=O)(=O)c1cc(-c2nnc(Nc3ccc(OC)c(C(N)=O)c3)c3ccccc23)ccc1C,-,.,18µM,.,.,?
O=C(C[C@H]1C[C@H](C(=O)N2CCOCC2)[C@@]2(CCC3CCCC3)c3[nH]c4cc(-c5ccco5)ccc4c3CCN2C1=O)NCCc1ccccn1,?,-52,?,21µM,?,?
CCCCN(CCCC)c1ccc(/C=C2\C=Cc3ccccc32)cc1,.,.,-,.,.,-
Cc1ccc(C)c(NC(=O)N2CC=C(c3c[nH]c4ccccc34)CC2)c1,-,.,?,.,.,?
COc1ccccc1-c1c(C(F)(F)F)oc2cc(OC(=O)C3CC3)ccc2c1=O,-,.,.,.,.,.
COc1ccc(-n2nc(C)c(CCC(=O)N3CCOCC3)c2Oc2ccccc2F)cc1,-,.,.,.,.,.
COc1cccc(C(=O)NC(c2ccc(Cl)cc2)c2cc(Cl)c3cccnc3c2O)c1 (centres undefined),-,.,8.2µM,.,.,5.8µM
O=C(CCCc1c[nH]c2ccccc12)N1CCCCC1,-,.,.,.,.,.
Cn1c(=O)c2c(nc(N3CCCC3)n2CCc2ccccc2)n(C)c1=O,-,.,.,.,.,.
COc1cc(-c2cnc3c(NC=O)cc(-c4ccccc4)cn23)cc(OC)c1OC,-,-,0.0092µM,?,?,0.0461µM
